Compound activity (PubChem BioAssay)
A selection: hits, their analogues and other compounds. The true share with any hit is near 2.5%.
MITF inhib = blocks MITF activity. TRPM1 promoter luciferase, luminescence, 24 h. inhibition, % (concentration not given with the values). 37,000 compounds, 0.28% hits. AID 2240; in the data active means inhibition above about 85%; inconclusive means no clear call, values can overlap the other calls; inactive means below about 68%;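 further: human melanocyte line stably carrying TRPM1 promoter luciferase reporter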
BJeLR viab HTS = compounds reducing viability of BJeLR cells; BJeLR fibroblasts viability, CellTiterGlo ATP luminescence, 48 h; HRASV12, hTERT and SV40 LT/ST transformed; 30,000 compounds, 0.64% hits; viability loss activity score, % (concentration not given with the values); AID 2275; in the data active means viability loss activity score above about 50%; inconclusive means no clear call, values can overlap the other calls; inactive means below about 35%;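 further: higher score means fewer live cells and less ATP luminescence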
YB-1 expr inh = YB-1 expression inhibition | U2OS, qRT-PCR YB-1 vs CDIP delta delta Cp, 16 h; stronger effect = higher value; zero = DMSO, each unit about twofold | delta delta Cp (YB-1 minus CDIP) (concentration not given with the values) | 30,000 compounds, 0.37% hits;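 active means delta delta Cp rounded down to an integer at or above 3, about 3 SD of DMSO wells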;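 further: higher means less YB-1 transcript or more CDIP transcript relative to DMSO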
U2OS ROS induce = raises reactive oxygen species in U2OS cancer cells. U2OS ROS induction, H2DCF-DA fluorescence. 46,000 compounds, 2% hits. ROS induction (% of piperlongumine), % at 10 µM; in the data active means ROS induction above about 79%, passing the limit was not always enough; inconclusive means no clear call, values can overlap the other calls;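 further: 0% = DMSO vehicle median and 100% = reference compound median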
Starred values were filed as active, the others as inactive; ? = inconclusive; nt = no result shown.

SMILES | MITF inhib | BJeLR viab HTS | YB-1 expr inh | U2OS ROS induce
CCOc1cc(/C=C2/SC(=N)N(c3nccs3)C2=O)ccc1OCCN1CCOCC1 | 34.9 | 18.5 | -0.158 | 96.2*
O=C1c2c(O)ccc(O)c2C(=O)c2c(NCCNCCO)ccc(NCCNCCO)c21 | 95.9* | 109.7* | 1.54 | -7.0
C[C@H](CO)N1C[C@H](C)[C@H](CN(C)C(=O)Nc2ccc(F)cc2)Oc2ncc(/C=C/c3ccccc3)cc2C1=O | nt | nt | -0.393 | 89.9*
CS(=O)CCNC(=O)Nc1ccc(Cl)c(Cl)c1 (stereo not drawn) | nt | -4.7 | nt | -9.8
COc1cc(O)c(C(=O)CCc2ccc(OC)c(OC)c2)c(OC)c1 | -51.2 | -3.3 | 4.91* | 22.5
C=CCNC(=O)[C@H]1[C@@H]2C(=O)O[C@@H](c3ccccc3)[C@@H](c3ccccc3)N2[C@@H](c2ccc(O)cc2)[C@]12C(=O)Nc1ccc(C#CCCO)cc12 | nt | nt | 0.111 | -11.5
C=CCc1ccccc1OCC(O)Cn1c2ccccc2c2ccccc21 (stereo not drawn) | nt | -3.2 | nt | -0.9
C=C(CO)C(=O)O[C@H]1CC(=C)[C@@H]2CC(=O)[C@H](C)[C@@H]2[C@H]2OC(=O)C(=C)[C@@H]21 | 30.6 | 68.6* | -0.582 | 121.8*
C/C1=C/CC/C(CO)=C\[C@H]2OC(=O)C(CN3CCCC3C(=O)O)[C@@H]2[C@@H](OC(=O)C(C)CO)C1 (stereo partly drawn) | nt | nt | 1.76 | 132.1*
COc1ccc(CN(C)C[C@H]2Oc3ccc(NS(=O)(=O)c4ccc(Cl)cc4)cc3C(=O)N([C@H](C)CO)C[C@@H]2C)cc1 | 2.9 | -4.5 | 0.0441 | 147.3*
C=CCNC(=O)[C@@H]1[C@H]2C(=O)O[C@H](c3ccccc3)[C@H](c3ccccc3)N2[C@H](c2ccccc2OCCO)[C@@]12C(=O)Nc1ccc(C#CCCO)cc12 | nt | nt | -0.0856 | 135.0*
COCCOC(=O)N1C(=O)[C@@]2(c3ccccc31)[C@H](c1ccccc1OCCO)N1[C@H](c3ccccc3)[C@H](c3ccccc3)OC(=O)[C@H]1[C@@H]2C(=O)NC[C@H](O)c1ccccc1 | nt | nt | -0.492 | 348.4*
O=C(CCC1CCCC1)Nc1ccc2nc3n(c(=O)c2c1)CCCCC3 | nt | -6.9 | nt | 15.3
C[C@H]1CN([C@@H](C)CO)C(=O)c2cccc(NC(=O)Nc3ccccc3)c2O[C@@H]1CN(C)Cc1ccc(C(=O)Nc2ccccc2N)cc1 | -0.7 | nt | -0.893 | 144.3*
CCOC(=O)NN1CNc2ccccc2C1=O | nt | -2.6 | nt | nt
CCCN(CCC)CN1C(=S)SC2=NC(=O)CCCN21 | nt | 5.5 | nt | -2.3
Cc1oc2c(c1C(=O)NCCc1ccccc1)C(=O)c1ccccc1C2=O | 2.8 | -1.9 | -0.343 | -11.3
O=C1O[C@H](c2ccccc2)[C@H](c2ccccc2)N2[C@H]1[C@@H](C(=O)N1CCN(c3ncccn3)CC1)[C@]1(C(=O)Nc3ccc(C#CC4(O)CCCCCC4)cc31)[C@H]2c1ccccc1OCCO | nt | nt | -0.0861 | 146.7*
C[C@H](CO)N1C[C@H](C)[C@@H](CN(C)Cc2ccc(Oc3ccccc3)cc2)Oc2c(NC(=O)Nc3ccccc3)cccc2C1=O | 26.8 | 7.0 | 0.0895 | 101.2*
COc1cc2oc(-c3ccc(O)cc3)cc(=O)c2c(O)c1OC | -26.6 | -1.4 | -0.0556 | 62.7
O=C(Nc1ccc(N2CCCCC2)cc1)c1ccncc1 | 15.9 | 11.1 | -0.498 | 87.2*
COc1ccc(CN(C)C[C@@H]2OCCCC[C@@H](C)Oc3ccc(NC(=O)c4ccncc4)cc3C(=O)N([C@H](C)CO)C[C@@H]2C)cc1 | -10.0 | nt | -0.217 | 11.6
Cc1noc(C)c1NC(=O)Nc1ccc2c(c1)CC(=O)N([C@@H](C)CO)C[C@@H](C)[C@@H](CN(C)S(=O)(=O)c1c(C)noc1C)O2 | -5.6 | nt | -0.143 | 85.2*
C=CCNC(=O)[C@@H]1[C@H]2C(=O)O[C@H](c3ccccc3)[C@H](c3ccccc3)N2[C@H](c2ccccc2OCCO)[C@@]12C(=O)N(C(=O)OCCOC)c1ccc(C#CCCO)cc12 | nt | nt | -0.206 | 37.0
CCC(C(=O)Nc1ccccc1F)n1c(SCc2ccc(F)cc2)nc2ccncc21 (stereo not drawn) | nt | 2.5 | nt | 17.1
SMILES | MITF inhib | BJeLR viab HTS | YB-1 expr inh | U2OS ROS induce
CC1(C)CC(C)(c2ccccc2)c2cc(SC#N)ccc2N1 (stereo not drawn) | 46.0 | -8.5 | 0.172 | 113.6*
C[C@@H]1CCCCO[C@@H](CN(C)C(=O)Cc2ccccc2)[C@@H](C)CN([C@H](C)CO)C(=O)c2cc(NC(=O)NC3CCCCC3)ccc2O1 | 6.3 | nt | -0.241 | 142.9*
C[C@@H]1CN([C@H](C)CO)C(=O)c2cc(NC(=O)CCN3CCOCC3)ccc2O[C@H]1CN(C)S(=O)(=O)c1ccccc1 | 1.9 | -2.2 | 19.7* | -9.4
CC(C)n1c(/C=C/[C@H](O)C[C@H](O)CC(=O)O)c(-c2ccc(F)cc2)c2ccccc21 | -1.8 | 56.3* | 0.883 | -10.2
COc1ccc2c(c1)O[C@@H]1COc3cc(OC)c(OC)cc3[C@@H]1C2=O | 109.5* | 17.4 | -0.215 | 0.0
c1ccc(-c2nn3c(-c4ccccc4)nnc3s2)cc1 | nt | -3.4 | nt | nt
CNc1nc2ccccc2n2c(C)nnc12 | nt | -3.9 | nt | -13.5
NC(=O)C(Cc1ccccc1)NS(=O)(=O)c1ccc2oc3ccccc3c2c1 (stereo not drawn) | 11.8 | nt | nt | 164.9*
Cc1oc2c(c1C(=O)NC1CCCC1)C(=O)c1ccccc1C2=O | 69.7 | 35.4 | 0.762 | 102.3*
COC(=O)CNC(=O)c1cc(-c2ccc(F)cc2)nc2ccccc12 | nt | 3.7 | nt | 5.8
O=C(c1ccco1)N1N=C2c3ccccc3CCC2C1c1ccc(F)cc1 (stereo not drawn) | 39.7 | -2.9 | -0.013 | 85.0*
C[C@@H]1CN([C@@H](C)CO)C(=O)Cc2cc(NS(=O)(=O)c3cccs3)ccc2O[C@@H]1CN(C)Cc1ccc(-c2ccccc2)cc1 | -10.4 | nt | 0.0386 | 18.4
N#CCSc1nc2c(sc3ccccc32)c(=O)n1C1CCCCC1 | nt | -5.9 | nt | 157.4*
CSc1sc(Cl)c2c1/C(=N\O)CC(C)(C)C2 | 6.2 | -0.8 | -0.0976 | -14.4
O=C(CN1C(=O)/C(=C/c2ccccc2F)Sc2ccccc21)N1CCN(c2ccc(F)cc2)CC1 | nt | -3.2 | nt | 1.9
